# Reference: PMC7862700, “An all-to-all approach to the identification of sequence-specific readers for epigenetic DNA modifications on cytosine”
# How the values were obtained:
# Experiment in all cases: DAPPL (digital affinity profiling via proximity ligation, sequencing); 10 mM Tris-HCl pH 7.5, 50 mM NaCl, 1 mM DTT, 4% glycerol, room temperature, 30 min; GST-TFs on glutathione beads, 16-mer random dsDNA library, 0.1% formaldehyde crosslink after washing; high values mean tight binding
# FLI1 = molecular target: T1, FLI1 (Homo sapiens, UniProt Q01543 1-452); conditions: protein: recombinant; tags: N-terminal GST; dsDNA, one strand shown
# T1 sequence: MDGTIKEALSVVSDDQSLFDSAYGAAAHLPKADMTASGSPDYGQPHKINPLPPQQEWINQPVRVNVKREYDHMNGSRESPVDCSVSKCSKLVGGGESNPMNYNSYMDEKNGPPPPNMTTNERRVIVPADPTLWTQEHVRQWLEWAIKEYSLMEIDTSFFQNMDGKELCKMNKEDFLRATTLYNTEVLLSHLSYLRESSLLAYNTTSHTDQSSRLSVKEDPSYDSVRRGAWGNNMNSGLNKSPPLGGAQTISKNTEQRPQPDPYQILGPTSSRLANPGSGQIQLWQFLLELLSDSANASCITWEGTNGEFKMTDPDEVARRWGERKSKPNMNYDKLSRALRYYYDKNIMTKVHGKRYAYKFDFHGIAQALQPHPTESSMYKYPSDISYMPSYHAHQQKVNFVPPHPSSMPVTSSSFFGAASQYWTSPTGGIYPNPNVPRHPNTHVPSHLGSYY
# Outline: (§1)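 Sequencing on an Illumina NextSeq500 followed washing, crosslinking with 0.1% formaldehyde, proximity ligation (BsaI/T4 ligase, 1 h, 37 °C) and PCR amplification of pools that had been incubated for 30 min at room temperature with 200 nmole of a random double-stranded 16-mer DNA library in Tris/NaCl/DTT/glycerol buffer. Each pool held DNA-barcoded human transcription factors, expressed in yeast as GST fusions and captured on glutathione beads, plus a tag-only sample. Binding signal is a hexamer's read frequency for a factor divided by its frequency in the tag-only sample.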
# ELK1 = molecular target: T2, ELK1 (Homo sapiens, UniProt P19419 1-428); conditions: protein: recombinant; tags: N-terminal GST; dsDNA, one strand shown
# T2 sequence: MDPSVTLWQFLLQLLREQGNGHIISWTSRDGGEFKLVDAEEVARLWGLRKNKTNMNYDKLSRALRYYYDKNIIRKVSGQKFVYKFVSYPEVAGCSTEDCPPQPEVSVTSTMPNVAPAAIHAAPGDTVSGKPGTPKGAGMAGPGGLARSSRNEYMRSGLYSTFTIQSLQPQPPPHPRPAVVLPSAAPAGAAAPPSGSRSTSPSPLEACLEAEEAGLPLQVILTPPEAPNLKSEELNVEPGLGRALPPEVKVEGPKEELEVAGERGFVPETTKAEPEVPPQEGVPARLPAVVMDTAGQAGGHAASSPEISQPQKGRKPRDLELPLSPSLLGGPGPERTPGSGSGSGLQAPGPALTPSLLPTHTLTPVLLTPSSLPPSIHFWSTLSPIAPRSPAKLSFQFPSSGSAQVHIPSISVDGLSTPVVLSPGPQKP
# Outline: as §1
# GABPA = molecular target: T3, GABPA (Homo sapiens, UniProt Q06546 1-454); conditions: protein: recombinant; tags: N-terminal GST; dsDNA, one strand shown
# T3 sequence: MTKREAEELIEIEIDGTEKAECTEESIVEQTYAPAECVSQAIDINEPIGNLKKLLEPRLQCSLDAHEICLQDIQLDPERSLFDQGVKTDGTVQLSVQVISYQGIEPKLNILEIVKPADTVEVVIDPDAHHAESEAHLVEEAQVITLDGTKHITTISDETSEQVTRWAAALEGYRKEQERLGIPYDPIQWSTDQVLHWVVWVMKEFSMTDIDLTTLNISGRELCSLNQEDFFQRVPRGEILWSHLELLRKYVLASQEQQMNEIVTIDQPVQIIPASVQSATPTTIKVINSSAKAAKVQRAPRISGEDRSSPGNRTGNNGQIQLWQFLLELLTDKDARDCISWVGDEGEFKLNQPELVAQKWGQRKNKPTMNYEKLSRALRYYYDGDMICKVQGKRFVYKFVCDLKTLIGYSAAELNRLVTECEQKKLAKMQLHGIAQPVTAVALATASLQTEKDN
# Outline: as §1
# ERG = molecular target: T4, ERG (Homo sapiens, UniProt P11308 1-479); conditions: protein: recombinant; tags: N-terminal GST; dsDNA, one strand shown
# T4 sequence: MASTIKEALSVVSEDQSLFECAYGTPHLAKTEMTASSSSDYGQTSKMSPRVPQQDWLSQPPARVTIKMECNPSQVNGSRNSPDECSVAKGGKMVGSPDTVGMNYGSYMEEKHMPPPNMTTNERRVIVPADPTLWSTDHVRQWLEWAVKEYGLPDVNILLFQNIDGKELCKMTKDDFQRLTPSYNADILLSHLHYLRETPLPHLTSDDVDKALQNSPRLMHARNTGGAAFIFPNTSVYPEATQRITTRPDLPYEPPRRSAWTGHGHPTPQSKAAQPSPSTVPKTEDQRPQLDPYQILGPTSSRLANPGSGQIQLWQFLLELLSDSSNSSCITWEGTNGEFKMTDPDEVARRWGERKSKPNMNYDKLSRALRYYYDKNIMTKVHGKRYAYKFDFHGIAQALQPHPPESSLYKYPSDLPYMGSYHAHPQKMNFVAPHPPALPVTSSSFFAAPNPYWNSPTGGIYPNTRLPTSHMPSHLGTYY
# Outline: as §1
# ELF1 = ELF1 (Homo sapiens, UniProt P32519 1-619); conditions: protein: recombinant; tags: N-terminal GST; dsDNA, one strand shown
# Sequence of ELF1 (P32519 whole entry): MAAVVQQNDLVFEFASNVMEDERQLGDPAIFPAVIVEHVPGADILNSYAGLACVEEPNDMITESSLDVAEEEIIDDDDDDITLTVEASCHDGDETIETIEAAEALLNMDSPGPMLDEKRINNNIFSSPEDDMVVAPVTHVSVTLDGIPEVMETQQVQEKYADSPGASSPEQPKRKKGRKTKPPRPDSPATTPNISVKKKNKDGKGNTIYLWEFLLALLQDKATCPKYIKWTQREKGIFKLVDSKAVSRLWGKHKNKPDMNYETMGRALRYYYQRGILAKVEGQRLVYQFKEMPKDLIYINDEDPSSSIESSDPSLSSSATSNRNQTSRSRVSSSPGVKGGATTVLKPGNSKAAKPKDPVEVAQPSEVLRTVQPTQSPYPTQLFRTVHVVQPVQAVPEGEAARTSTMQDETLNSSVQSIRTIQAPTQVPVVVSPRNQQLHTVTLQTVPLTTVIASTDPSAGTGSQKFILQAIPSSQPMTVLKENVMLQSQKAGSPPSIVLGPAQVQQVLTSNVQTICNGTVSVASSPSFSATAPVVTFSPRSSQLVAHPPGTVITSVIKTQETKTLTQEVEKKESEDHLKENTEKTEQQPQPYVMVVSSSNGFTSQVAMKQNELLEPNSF
# Outline: as §1
# EHF = molecular target: T5, EHF (Homo sapiens, UniProt Q9NZC4 1-300); conditions: protein: recombinant; tags: N-terminal GST; dsDNA, one strand shown
# T5 sequence: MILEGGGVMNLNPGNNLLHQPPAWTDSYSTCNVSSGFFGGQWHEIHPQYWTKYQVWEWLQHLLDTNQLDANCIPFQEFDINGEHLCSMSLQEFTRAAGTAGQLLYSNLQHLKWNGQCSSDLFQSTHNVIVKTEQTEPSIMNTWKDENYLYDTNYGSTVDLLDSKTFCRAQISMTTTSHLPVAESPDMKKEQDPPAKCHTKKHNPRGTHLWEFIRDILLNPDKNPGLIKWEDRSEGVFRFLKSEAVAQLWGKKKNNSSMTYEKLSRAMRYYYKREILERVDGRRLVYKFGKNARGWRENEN
# Outline: as §1
# SPI1 = SPI1 (Homo sapiens, UniProt P17947 1-270); conditions: protein: recombinant; tags: N-terminal GST; dsDNA, one strand shown
# Outline: as §1
# SPIB = SPIB (Homo sapiens, UniProt Q01892 1-262); conditions: protein: recombinant; tags: N-terminal GST; dsDNA, one strand shown
# Sequence of SPIB (Q01892 whole entry): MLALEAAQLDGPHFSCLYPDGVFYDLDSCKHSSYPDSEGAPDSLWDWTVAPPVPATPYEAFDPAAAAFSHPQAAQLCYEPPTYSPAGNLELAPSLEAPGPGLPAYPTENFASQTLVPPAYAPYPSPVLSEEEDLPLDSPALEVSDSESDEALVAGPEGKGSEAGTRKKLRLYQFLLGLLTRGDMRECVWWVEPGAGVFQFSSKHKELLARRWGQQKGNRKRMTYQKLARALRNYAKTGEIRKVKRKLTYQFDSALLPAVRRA
# Outline: as §1
# ELK3 = molecular target: T6, ELK3 (Homo sapiens, UniProt P41970 1-407); conditions: protein: recombinant; tags: N-terminal GST; dsDNA, one strand shown
# T6 sequence: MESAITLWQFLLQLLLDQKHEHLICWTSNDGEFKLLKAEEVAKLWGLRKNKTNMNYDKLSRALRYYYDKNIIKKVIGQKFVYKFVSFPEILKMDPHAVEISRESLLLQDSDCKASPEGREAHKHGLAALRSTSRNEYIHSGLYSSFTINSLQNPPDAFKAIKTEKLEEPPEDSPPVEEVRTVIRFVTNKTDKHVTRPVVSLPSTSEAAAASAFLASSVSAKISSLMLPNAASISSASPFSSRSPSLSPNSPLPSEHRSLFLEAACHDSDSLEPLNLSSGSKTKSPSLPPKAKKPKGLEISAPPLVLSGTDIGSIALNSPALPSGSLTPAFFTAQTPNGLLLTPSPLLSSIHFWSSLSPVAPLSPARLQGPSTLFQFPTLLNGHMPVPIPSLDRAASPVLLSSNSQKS
# Outline: as §1
# FEV = molecular target: T7, FEV (Homo sapiens, UniProt Q99581 1-238); conditions: protein: recombinant; tags: N-terminal GST; dsDNA, one strand shown
# T7 sequence: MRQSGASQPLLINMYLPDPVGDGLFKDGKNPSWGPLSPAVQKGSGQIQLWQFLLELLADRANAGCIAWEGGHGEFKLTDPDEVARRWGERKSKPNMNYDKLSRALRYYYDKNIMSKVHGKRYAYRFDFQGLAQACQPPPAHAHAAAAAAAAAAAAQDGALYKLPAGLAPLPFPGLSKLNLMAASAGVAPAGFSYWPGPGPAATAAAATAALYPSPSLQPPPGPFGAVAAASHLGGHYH
# Outline: as §1
# ETV5 = ETV5 (Homo sapiens, UniProt P41161 1-510); conditions: protein: recombinant; tags: N-terminal GST; dsDNA, one strand shown
# Sequence of ETV5 (P41161 whole entry): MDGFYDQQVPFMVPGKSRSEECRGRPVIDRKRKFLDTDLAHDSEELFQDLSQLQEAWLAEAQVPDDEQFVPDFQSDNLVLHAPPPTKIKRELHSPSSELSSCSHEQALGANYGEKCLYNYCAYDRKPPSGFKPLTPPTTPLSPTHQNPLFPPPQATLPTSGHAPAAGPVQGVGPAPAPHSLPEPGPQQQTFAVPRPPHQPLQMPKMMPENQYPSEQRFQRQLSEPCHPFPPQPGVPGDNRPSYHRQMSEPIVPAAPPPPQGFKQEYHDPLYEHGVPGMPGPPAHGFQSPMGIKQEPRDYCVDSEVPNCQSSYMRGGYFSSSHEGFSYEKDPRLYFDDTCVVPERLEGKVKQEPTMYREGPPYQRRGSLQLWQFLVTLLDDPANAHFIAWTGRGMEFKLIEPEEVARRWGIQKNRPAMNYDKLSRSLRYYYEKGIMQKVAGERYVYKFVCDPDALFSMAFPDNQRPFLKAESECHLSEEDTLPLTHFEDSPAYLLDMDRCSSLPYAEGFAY
# Outline: as §1
# HSF1 = HSF1 (Homo sapiens, UniProt Q00613 1-529); conditions: protein: recombinant; tags: N-terminal GST; chain copies: 3; dsDNA, one strand shown
# Sequence of HSF1 (Q00613 whole entry): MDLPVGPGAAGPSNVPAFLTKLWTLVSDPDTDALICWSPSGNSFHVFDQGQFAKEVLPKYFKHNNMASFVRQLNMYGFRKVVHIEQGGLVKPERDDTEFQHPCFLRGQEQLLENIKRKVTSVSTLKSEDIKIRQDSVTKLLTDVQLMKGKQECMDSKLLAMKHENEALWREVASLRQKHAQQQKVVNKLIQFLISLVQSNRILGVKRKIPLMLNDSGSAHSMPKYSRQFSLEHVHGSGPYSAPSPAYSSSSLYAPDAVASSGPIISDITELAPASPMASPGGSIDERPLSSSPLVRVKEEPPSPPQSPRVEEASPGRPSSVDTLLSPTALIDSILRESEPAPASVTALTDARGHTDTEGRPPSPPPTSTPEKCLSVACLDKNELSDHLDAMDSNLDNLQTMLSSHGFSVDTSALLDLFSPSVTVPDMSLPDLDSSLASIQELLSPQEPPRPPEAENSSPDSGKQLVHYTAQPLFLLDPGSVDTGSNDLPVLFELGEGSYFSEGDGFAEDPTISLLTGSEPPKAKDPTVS
# Outline: as §1
# SPIC = molecular target: T8, SPIC (Homo sapiens, UniProt Q8N5J4 1-248); conditions: protein: recombinant; tags: N-terminal GST; dsDNA, one strand shown
# T8 sequence: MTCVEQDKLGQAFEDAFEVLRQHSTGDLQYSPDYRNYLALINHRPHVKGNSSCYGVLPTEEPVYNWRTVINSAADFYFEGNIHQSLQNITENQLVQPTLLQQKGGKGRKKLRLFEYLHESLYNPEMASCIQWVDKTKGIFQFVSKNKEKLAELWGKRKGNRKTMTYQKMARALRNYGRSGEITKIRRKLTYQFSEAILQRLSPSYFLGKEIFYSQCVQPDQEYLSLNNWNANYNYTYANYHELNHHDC
# Outline: as §1
# ELF4 = ELF4 (Homo sapiens, UniProt Q99607 1-663); conditions: protein: recombinant; tags: N-terminal GST; dsDNA, one strand shown
# Sequence of ELF4 (Q99607 whole entry): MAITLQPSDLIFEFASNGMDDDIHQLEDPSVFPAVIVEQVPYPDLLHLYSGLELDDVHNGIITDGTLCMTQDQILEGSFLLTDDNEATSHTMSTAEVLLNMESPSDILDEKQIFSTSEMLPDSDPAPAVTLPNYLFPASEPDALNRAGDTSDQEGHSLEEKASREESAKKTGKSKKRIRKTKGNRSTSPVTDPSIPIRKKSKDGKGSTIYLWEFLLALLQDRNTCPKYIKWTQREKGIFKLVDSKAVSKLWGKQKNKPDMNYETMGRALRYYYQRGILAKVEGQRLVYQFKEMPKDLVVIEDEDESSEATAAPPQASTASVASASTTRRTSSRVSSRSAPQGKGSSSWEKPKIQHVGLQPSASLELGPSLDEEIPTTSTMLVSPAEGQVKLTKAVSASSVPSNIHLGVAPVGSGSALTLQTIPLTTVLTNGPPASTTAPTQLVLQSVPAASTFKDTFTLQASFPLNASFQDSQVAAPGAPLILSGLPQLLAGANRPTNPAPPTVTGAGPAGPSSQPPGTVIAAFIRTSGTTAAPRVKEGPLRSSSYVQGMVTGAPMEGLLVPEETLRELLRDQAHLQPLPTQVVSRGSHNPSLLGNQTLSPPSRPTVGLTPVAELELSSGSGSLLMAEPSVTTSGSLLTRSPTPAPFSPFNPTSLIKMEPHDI
# Outline: as §1
# ELK4 = molecular target: T9, ELK4 (Homo sapiens, UniProt P28324-2 1-405); conditions: protein: recombinant; tags: N-terminal GST; dsDNA, one strand shown
# T9 sequence: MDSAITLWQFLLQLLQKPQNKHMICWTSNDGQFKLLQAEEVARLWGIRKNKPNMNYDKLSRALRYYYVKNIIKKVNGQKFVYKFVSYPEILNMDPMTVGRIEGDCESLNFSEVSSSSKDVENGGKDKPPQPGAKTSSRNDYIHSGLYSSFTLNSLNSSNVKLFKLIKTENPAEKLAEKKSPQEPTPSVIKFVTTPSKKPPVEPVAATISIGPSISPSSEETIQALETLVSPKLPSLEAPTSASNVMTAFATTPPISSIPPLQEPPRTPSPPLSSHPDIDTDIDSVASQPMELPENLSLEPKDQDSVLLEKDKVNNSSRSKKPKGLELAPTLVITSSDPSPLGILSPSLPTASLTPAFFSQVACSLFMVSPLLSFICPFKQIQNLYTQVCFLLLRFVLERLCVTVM
# Outline: as §1
# ETV2 = molecular target: T10, ETV2 (Homo sapiens, UniProt O00321 1-342); conditions: protein: recombinant; tags: N-terminal GST; dsDNA, one strand shown
# T10 sequence: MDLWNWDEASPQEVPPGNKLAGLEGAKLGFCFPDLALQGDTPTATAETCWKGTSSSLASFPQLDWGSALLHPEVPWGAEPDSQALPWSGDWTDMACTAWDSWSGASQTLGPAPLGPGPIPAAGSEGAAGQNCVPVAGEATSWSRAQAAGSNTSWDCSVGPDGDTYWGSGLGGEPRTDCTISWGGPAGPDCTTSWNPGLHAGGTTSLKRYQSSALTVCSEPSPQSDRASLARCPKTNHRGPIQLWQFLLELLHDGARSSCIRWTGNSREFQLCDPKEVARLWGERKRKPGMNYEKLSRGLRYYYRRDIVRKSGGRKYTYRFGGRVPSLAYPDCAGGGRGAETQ
# Outline: as §1
# ELF3 = molecular target: T11, ELF3 (Homo sapiens, UniProt P78545 1-371); conditions: protein: recombinant; tags: N-terminal GST; dsDNA, one strand shown
# T11 sequence: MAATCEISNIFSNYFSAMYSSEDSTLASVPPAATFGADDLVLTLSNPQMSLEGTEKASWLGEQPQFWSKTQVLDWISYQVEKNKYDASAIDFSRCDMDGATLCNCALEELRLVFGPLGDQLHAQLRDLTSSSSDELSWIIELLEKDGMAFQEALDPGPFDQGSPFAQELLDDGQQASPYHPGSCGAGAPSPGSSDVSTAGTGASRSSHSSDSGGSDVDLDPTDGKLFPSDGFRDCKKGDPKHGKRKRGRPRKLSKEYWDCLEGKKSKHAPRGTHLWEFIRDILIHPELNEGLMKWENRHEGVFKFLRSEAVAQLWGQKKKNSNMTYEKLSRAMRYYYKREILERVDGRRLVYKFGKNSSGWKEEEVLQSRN
# Outline: as §1
# CRX = CRX (Homo sapiens, UniProt O43186 1-299); conditions: protein: recombinant; tags: N-terminal GST; dsDNA, one strand shown
# Sequence of CRX (O43186 whole entry): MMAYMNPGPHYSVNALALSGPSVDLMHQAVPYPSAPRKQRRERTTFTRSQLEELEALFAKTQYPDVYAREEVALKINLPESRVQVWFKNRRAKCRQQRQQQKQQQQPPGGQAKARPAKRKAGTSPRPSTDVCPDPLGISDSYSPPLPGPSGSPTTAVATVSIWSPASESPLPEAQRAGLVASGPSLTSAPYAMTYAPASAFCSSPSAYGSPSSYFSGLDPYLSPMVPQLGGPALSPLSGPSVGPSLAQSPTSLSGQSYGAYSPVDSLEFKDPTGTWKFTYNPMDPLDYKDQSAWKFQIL
# Outline: as §1
# ETV1 = ETV1 (Homo sapiens, UniProt P50549 1-477); conditions: protein: recombinant; tags: N-terminal GST; dsDNA, one strand shown
# Sequence of ETV1 (P50549 whole entry): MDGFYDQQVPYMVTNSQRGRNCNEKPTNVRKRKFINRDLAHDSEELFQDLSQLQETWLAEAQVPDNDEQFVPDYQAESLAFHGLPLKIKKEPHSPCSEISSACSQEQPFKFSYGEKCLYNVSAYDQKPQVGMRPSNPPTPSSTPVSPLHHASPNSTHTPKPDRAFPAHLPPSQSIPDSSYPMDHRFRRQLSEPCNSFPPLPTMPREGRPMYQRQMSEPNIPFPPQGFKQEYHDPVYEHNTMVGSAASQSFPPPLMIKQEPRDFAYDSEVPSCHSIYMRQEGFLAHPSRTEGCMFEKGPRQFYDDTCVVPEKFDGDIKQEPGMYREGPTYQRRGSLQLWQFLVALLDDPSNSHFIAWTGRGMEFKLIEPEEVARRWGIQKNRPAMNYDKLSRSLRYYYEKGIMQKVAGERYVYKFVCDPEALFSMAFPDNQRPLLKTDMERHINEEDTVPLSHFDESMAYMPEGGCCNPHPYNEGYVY
# Outline: as §1
sequence,measurement,setting,value
ATGCGA,binding signal,FLI1,"1.18 fold enrichment (6-mer frequency, TF over GST control)"
same,binding signal,ELK1,"1.27 fold enrichment (6-mer frequency, TF over GST control)"
same,binding signal,GABPA,"1.24 fold enrichment (6-mer frequency, TF over GST control)"
same,binding signal,ERG,"1.21 fold enrichment (6-mer frequency, TF over GST control)"
same,binding signal,ELF1,"1.26 fold enrichment (6-mer frequency, TF over GST control)"
same,binding signal,EHF,"1.23 fold enrichment (6-mer frequency, TF over GST control)"
same,binding signal,SPI1,"1.19 fold enrichment (6-mer frequency, TF over GST control)"
same,binding signal,SPIB,"1.12 fold enrichment (6-mer frequency, TF over GST control)"
same,binding signal,ELK3,"1.14 fold enrichment (6-mer frequency, TF over GST control)"
same,binding signal,FEV,"1.17 fold enrichment (6-mer frequency, TF over GST control)"
same,binding signal,ETV5,"1.17 fold enrichment (6-mer frequency, TF over GST control)"
same,binding signal,HSF1,"1.22 fold enrichment (6-mer frequency, TF over GST control)"
same,binding signal,SPIC,"1.26 fold enrichment (6-mer frequency, TF over GST control)"
same,binding signal,ELF4,"1.29 fold enrichment (6-mer frequency, TF over GST control)"
same,binding signal,ELK4,"1.33 fold enrichment (6-mer frequency, TF over GST control)"
same,binding signal,ETV2,"1.34 fold enrichment (6-mer frequency, TF over GST control)"
same,binding signal,ELF3,"1.31 fold enrichment (6-mer frequency, TF over GST control)"
same,binding signal,CRX,"1.27 fold enrichment (6-mer frequency, TF over GST control)"
same,binding signal,ETV1,"1.16 fold enrichment (6-mer frequency, TF over GST control)"
